The supplement of paper PMC10849652
The full data set covers some 7,900 targets. This sample favours those with a hit. About 0.6% of all pairs of compound and target were hits.

Key:
Experiment in all cases: log2 fold change, soluble protein after heating vs DMSO (PISA); higher = thermal stabilisation; K562 cells, 10 uM, 30 min; active = over 0.2 and 3.5 SD of the protein, either way, in both replicates (recomputed)
[1] = compound: C1=CC=C(C=C1)[C@H](COC2=CC3=C(C=C2)NC(=O)N3)NC(=O)C4=CC=CN(C4=O)CC5=CC(=C(C=C5)F)F
Procedure, shortened: (§1)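 Aliquots of K562 cells (2×10^6 cells/mL) treated with 10 μM compound for 30 min were heated for 3 min over 48°C-58°C. After pooling and extraction in PBS with 0.5% NP-40 at 4°C, soluble protein from a 21,000xg, 90 min spin was quantified by TMTpro 16plex LC-MS/MS with channel sums equalised. Thermal stability is expressed against control samples, from duplicates, as a log2 fold change.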

[2] = compound: CC1=C(SC2=C1C(=N[C@H](C3=NN=C(N32)C)CC(=O)N)C4=CC=C(C=C4)Cl)C
Procedure, shortened: as §1

[3] = compound: CC1=C2C(=CC=C1)N=C(N(C2=O)C3=CC=CC=C3C)CN4C=NC5=C(N=CN=C54)N
Procedure, shortened: as §1

[4] = compound: Cc1sc2c(c1C)C(c1ccc(Cl)cc1)=N[C@@H](CC(=O)OC(C)(C)C)c1nnc(C)n1-2
Procedure, shortened: as §1

[5] = compound: c1ccc([C@@H]2C[C@H]2NC2CCNCC2)cc1
Procedure, shortened: as §1

Measured: log2 fold change

POLR2M (UniProt P0CAP2)
Sequence of UniProt P0CAP2 (P0CAP2 whole entry, looked up): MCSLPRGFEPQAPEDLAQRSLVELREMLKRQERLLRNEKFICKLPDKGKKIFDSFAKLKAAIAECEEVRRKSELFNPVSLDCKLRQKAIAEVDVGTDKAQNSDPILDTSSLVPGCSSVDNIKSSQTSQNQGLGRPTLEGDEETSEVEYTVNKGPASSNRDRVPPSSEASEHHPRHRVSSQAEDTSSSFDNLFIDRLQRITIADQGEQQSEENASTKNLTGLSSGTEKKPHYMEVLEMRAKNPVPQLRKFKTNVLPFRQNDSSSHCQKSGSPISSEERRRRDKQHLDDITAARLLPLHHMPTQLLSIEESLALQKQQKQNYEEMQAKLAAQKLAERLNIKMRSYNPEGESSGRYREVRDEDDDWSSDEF
inactive: [1] -0.021 | [2] 0.096 | [3] 0.045 | [4] 0.004 | [5] -0.062

PCNT (UniProt O95613)
Sequence of UniProt O95613 (O95613 whole entry, looked up): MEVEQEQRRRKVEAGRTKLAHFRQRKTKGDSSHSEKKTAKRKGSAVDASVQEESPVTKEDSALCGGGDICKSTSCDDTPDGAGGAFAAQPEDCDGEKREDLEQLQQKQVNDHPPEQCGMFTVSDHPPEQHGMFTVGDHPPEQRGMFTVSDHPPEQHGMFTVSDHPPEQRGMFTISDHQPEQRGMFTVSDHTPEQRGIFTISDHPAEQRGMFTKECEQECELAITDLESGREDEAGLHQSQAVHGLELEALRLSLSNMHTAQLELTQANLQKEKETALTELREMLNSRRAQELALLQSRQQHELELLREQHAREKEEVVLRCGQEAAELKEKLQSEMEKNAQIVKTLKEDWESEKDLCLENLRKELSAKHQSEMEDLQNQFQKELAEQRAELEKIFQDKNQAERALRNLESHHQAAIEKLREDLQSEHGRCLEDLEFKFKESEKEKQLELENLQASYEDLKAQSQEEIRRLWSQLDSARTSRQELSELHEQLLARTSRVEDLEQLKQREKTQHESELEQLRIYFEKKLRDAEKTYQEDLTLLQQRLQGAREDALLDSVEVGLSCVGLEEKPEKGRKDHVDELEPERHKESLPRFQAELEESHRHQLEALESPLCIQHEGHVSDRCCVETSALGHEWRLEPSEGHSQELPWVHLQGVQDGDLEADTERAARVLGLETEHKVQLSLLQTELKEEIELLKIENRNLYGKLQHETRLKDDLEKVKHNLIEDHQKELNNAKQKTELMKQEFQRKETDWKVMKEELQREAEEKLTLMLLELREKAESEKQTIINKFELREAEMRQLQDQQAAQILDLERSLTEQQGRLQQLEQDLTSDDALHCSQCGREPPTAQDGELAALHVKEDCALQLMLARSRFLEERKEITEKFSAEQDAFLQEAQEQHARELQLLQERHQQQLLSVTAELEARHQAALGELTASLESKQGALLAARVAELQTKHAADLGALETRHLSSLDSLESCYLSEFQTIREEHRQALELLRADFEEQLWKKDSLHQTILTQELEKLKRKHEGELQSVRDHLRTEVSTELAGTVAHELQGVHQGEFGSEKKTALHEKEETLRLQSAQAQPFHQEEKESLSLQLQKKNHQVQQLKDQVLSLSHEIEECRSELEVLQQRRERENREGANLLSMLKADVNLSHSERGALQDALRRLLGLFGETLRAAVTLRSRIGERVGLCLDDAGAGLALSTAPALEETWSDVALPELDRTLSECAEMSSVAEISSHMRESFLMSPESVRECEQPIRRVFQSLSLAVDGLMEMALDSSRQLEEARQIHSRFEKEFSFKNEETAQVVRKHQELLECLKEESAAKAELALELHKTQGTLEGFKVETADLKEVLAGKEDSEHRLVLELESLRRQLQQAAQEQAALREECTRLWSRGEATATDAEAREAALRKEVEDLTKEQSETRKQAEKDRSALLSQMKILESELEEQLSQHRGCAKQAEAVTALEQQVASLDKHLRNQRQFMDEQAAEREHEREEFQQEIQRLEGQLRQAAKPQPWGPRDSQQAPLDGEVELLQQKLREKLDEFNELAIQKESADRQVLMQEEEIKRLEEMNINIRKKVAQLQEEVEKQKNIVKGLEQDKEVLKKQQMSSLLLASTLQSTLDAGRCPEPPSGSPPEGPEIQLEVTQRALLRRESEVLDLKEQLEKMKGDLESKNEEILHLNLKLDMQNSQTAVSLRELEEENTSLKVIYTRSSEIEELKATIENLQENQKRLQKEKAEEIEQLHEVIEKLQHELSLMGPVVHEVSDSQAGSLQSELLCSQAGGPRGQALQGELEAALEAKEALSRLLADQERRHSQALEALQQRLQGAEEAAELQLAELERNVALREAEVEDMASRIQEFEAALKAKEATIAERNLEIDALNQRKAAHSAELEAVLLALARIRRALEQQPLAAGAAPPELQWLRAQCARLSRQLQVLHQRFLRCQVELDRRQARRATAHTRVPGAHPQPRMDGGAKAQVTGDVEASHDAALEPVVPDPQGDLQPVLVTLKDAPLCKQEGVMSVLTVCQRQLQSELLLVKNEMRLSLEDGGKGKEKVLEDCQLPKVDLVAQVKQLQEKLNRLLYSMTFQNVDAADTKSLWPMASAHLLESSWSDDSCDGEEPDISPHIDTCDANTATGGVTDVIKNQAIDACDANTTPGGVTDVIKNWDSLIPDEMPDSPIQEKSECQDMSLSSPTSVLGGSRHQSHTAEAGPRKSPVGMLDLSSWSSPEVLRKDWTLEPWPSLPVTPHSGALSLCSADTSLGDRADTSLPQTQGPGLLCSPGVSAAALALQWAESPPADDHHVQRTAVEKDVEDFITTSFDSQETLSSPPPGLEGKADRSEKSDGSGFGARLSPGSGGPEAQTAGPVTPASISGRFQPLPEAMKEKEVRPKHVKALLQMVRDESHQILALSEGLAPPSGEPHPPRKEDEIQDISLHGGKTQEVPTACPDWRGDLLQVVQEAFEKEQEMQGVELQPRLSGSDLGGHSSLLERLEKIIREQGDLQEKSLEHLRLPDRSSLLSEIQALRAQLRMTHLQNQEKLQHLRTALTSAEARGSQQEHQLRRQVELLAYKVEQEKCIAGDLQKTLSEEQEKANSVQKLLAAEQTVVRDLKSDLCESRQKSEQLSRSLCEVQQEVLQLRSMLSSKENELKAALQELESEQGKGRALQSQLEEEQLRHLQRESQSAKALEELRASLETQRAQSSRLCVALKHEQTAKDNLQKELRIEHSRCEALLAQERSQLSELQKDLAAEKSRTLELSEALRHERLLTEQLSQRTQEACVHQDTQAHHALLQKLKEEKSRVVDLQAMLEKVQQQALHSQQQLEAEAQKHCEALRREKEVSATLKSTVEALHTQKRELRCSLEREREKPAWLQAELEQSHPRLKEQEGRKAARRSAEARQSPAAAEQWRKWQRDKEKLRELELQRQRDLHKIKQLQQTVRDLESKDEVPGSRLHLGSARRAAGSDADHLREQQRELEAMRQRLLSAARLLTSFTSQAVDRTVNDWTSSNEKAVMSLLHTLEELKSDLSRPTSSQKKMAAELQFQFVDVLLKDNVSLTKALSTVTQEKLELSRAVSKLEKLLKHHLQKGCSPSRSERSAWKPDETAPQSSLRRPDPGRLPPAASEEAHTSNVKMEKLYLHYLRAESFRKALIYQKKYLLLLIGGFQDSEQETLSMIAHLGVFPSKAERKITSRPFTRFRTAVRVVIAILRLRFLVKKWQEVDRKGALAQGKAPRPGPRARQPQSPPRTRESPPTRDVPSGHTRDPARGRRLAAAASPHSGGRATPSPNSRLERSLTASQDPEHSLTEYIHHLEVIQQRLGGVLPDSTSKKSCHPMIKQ
inactive: [1] 0.037 | [2] -0.067 | [3] 0.11 | [4] 0.064 | [5] 0.105

PPP1R14A (UniProt Q96A00)
Sequence of UniProt Q96A00 (Q96A00 whole entry, looked up): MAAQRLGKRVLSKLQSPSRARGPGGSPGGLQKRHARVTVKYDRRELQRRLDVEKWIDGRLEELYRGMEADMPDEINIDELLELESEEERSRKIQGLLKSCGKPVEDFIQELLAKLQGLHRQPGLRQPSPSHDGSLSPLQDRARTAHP
inactive: [1] 0.011 | [2] 0.009 | [3] -0.002 | [4] 0.061 | [5] -0.013

PELO (UniProt Q9BRX2)
inactive: [1] -0.037 | [2] 0.116 | [3] 0.103 | [4] 0.064 | [5] -0.049

PRKAR1B (UniProt P31321)
inactive: [1] 0.21 | [2] -0.026 | [3] 0.059 | [4] 0.019 | [5] -0.061

PBK (UniProt Q96KB5)
inactive: [1] -0.06 | [2] 0.016 | [3] 0.067 | [4] 0.023 | [5] -0.016

PSMC5 (UniProt P62195)
inactive: [1] 0.017 | [2] -0.087 | [3] -0.045 | [4] 0.006 | [5] 0.01

POLR2B (UniProt P30876)
inactive: [1] -0.028 | [2] 0.105 | [3] 0.047 | [4] 0.159 | [5] -0.053

PIP4P2 (UniProt Q8N4L2)
Sequence of UniProt Q8N4L2 (Q8N4L2 whole entry, looked up): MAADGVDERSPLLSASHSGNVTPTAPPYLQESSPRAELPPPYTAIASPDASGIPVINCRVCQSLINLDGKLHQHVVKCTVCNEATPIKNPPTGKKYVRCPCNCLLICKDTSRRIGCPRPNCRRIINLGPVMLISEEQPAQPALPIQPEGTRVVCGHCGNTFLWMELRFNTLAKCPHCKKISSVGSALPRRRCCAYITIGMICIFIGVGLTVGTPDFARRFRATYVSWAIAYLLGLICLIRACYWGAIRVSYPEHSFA
inactive: [1] 0.045 | [2] 0.048 | [3] -0.066 | [4] -0.017 | [5] -0.018

PEF1 (UniProt Q9UBV8)
inactive: [1] 0.01 | [2] 0.185 | [3] 0.047 | [4] -0.178 | [5] -0.014

PDCD6IP (UniProt Q8WUM4)
inactive: [1] -0.131 | [2] 0.05 | [3] 0.119 | [4] -0.029 | [5] -0.04

PDSS2 (UniProt Q86YH6)
Sequence of UniProt Q86YH6 (Q86YH6 whole entry, looked up): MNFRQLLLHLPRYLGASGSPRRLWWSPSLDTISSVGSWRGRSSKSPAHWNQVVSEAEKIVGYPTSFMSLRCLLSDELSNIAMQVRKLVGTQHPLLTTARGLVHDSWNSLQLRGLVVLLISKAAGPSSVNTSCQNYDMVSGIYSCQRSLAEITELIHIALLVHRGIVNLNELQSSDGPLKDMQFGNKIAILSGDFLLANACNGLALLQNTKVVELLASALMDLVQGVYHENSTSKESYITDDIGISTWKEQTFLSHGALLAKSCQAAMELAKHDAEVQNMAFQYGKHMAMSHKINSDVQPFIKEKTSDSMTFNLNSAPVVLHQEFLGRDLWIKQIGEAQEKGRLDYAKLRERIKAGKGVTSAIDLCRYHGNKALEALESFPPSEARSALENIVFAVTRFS
inactive: [1] -0.066 | [2] 0.052 | [3] 0.085 | [4] 0.005 | [5] 0.094

PRUNE1 (UniProt Q86TP1)
inactive: [1] -0.025 | [2] -0.002 | [3] 0.023 | [4] 0 | [5] -0.007

PPM1G (UniProt O15355)
inactive: [1] -0.139 | [2] 0.025 | [3] 0.081 | [4] 0.002 | [5] -0.089

PSMD13 (UniProt Q9UNM6)
inactive: [1] -0.008 | [2] -0.096 | [3] -0.046 | [4] -0.028 | [5] 0

PRKCG (UniProt P05129)
inactive: [1] -0.216 | [2] -0.025 | [3] 0.033 | [4] -0.017 | [5] 0.077

PRKD2 isoform 3 (UniProt Q9BZL6)
inactive: [1] -0.051 | [2] 0.238 | [3] -0.057 | [4] 0.064 | [5] 0.028

PDE4DIP isoform 4 (UniProt Q5VU43)
inactive: [1] 0.023 | [2] 0.043 | [3] 0.046 | [4] -0.023 | [5] -0.011

PHKA2 (UniProt P46019)
inactive: [1] -0.018 | [2] -0.003 | [3] 0.053 | [4] 0.023 | [5] 0.024

POGLUT1 (UniProt Q8NBL1)
Sequence of UniProt Q8NBL1 (Q8NBL1 whole entry, looked up): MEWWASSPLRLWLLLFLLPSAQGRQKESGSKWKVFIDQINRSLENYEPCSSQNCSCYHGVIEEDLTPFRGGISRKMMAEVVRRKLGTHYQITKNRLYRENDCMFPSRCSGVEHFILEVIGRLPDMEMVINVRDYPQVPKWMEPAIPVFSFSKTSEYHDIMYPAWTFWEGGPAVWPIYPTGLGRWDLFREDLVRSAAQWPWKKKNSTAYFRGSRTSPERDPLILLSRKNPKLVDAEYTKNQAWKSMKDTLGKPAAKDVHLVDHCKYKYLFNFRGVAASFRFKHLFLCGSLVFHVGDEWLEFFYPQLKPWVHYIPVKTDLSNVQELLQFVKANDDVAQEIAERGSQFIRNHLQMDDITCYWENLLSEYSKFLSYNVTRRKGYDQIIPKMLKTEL
inactive: [1] 0.039 | [2] -0.041 | [3] 0.082 | [4] 0.07 | [5] 0.015

PPOX (UniProt P50336)
inactive: [1] 0.385 | [2] 0.092 | [3] 0.129 | [4] 0.04 | [5] -0.045

PSPC1 (UniProt Q8WXF1)
inactive: [1] -0.023 | [2] -0.029 | [3] 0.038 | [4] -0.032 | [5] 0.015

PSME4 (UniProt Q14997)
inactive: [1] -0.041 | [2] 0.017 | [3] 0.017 | [4] -0.025 | [5] -0.048

PRMT7 (UniProt Q9NVM4)
inactive: [1] -0.051 | [2] 0.015 | [3] 0.056 | [4] 0.009 | [5] -0.027
